# How the values were obtained:
# Experiment in all cases: DAPPL (digital affinity profiling via proximity ligation, sequencing); 10 mM Tris-HCl pH 7.5, 50 mM NaCl, 1 mM DTT, 4% glycerol, room temperature, 30 min; GST-TFs on glutathione beads, 16-mer random dsDNA library, 0.1% formaldehyde crosslink after washing; high values mean tight binding
# Conditions in all cases: protein: recombinant; tags: N-terminal GST; dsDNA, one strand shown
# FLI1 = molecular target: T1, FLI1 (Homo sapiens, UniProt Q01543 1-452)
# T1 sequence: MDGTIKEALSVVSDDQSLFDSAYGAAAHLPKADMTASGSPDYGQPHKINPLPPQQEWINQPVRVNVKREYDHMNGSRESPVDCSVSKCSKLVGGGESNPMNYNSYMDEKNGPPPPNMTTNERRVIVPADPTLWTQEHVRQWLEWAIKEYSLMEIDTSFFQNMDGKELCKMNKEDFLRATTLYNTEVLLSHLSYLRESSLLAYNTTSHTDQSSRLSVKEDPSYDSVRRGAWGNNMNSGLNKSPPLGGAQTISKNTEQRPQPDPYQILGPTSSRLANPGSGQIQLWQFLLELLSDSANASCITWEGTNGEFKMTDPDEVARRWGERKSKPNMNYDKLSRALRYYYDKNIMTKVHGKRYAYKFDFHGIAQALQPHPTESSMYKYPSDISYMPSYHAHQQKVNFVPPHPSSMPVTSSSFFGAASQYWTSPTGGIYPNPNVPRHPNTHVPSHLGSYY
# Summary of the method: (§1)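 Beads coated with glutathione captured GST-fused human transcription factors that had been expressed in yeast, and the factors were then given DNA barcodes and pooled with a tag-only sample. The pools were incubated with 200 nmole of a random double-stranded 16-mer DNA library in Tris/NaCl/DTT/glycerol buffer for 30 min at room temperature, washed, crosslinked with 0.1% formaldehyde and proximity-ligated with BsaI/T4 ligase at 37 °C for 1 h. PCR amplification and Illumina NextSeq500 sequencing came last. Binding signal is each hexamer's read frequency for a factor divided by its frequency for the tag-only sample.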
# ELK1 = molecular target: T2, ELK1 (Homo sapiens, UniProt P19419 1-428)
# T2 sequence: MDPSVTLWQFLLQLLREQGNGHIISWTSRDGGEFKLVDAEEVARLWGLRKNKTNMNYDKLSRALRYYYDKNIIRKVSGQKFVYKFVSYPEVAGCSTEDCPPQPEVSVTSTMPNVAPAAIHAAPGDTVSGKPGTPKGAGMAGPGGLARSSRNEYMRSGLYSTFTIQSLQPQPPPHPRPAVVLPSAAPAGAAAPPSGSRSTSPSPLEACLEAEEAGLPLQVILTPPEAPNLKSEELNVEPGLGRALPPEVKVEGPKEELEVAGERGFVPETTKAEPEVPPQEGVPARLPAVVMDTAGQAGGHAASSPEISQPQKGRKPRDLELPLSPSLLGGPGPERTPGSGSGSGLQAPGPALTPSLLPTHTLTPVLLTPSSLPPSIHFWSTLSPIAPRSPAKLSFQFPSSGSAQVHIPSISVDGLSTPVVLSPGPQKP
# Summary of the method: as §1
# GABPA = molecular target: T3, GABPA (Homo sapiens, UniProt Q06546 1-454)
# T3 sequence: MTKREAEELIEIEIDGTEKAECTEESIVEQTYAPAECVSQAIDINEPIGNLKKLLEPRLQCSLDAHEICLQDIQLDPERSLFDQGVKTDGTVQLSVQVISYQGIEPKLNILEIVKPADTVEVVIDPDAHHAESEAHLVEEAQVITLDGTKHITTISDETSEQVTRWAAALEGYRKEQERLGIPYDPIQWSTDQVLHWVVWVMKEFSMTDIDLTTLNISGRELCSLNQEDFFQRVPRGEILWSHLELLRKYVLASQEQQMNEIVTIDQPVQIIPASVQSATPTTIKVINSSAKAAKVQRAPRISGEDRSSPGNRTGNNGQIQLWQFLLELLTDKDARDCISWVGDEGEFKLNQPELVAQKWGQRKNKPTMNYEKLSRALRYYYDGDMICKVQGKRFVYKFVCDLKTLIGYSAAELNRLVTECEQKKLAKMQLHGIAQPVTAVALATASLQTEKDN
# Summary of the method: as §1
# ERG = molecular target: T4, ERG (Homo sapiens, UniProt P11308 1-479)
# T4 sequence: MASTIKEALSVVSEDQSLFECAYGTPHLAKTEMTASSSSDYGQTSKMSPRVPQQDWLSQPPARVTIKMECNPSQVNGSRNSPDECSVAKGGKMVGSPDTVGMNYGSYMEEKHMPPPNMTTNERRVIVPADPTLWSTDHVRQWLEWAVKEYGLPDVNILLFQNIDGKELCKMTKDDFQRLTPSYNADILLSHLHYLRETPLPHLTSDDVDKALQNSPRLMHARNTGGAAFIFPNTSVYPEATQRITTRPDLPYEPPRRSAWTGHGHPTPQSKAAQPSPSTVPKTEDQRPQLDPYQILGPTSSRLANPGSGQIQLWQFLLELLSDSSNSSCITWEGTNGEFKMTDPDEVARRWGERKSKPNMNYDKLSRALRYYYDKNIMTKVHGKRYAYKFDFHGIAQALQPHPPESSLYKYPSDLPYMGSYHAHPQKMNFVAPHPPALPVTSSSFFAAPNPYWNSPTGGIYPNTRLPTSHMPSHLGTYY
# Summary of the method: as §1
# ELF1 = ELF1 (Homo sapiens, UniProt P32519 1-619)
# Sequence of ELF1 (P32519 whole entry): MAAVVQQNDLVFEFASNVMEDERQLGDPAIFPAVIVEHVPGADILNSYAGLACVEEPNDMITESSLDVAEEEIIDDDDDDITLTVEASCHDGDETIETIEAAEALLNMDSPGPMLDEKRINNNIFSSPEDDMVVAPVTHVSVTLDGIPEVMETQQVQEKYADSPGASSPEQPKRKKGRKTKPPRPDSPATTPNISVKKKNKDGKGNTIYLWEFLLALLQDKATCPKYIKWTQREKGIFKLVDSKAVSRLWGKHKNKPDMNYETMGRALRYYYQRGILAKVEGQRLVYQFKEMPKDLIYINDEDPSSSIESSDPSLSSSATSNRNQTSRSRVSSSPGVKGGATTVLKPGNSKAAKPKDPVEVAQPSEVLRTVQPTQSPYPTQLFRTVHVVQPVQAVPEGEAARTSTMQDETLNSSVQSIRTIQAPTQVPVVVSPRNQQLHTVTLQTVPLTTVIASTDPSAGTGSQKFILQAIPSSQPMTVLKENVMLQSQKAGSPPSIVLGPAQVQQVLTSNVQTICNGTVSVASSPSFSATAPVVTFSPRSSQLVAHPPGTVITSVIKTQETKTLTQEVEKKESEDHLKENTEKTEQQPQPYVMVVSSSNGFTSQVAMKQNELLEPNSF
# Summary of the method: as §1
# EHF = molecular target: T5, EHF (Homo sapiens, UniProt Q9NZC4 1-300)
# T5 sequence: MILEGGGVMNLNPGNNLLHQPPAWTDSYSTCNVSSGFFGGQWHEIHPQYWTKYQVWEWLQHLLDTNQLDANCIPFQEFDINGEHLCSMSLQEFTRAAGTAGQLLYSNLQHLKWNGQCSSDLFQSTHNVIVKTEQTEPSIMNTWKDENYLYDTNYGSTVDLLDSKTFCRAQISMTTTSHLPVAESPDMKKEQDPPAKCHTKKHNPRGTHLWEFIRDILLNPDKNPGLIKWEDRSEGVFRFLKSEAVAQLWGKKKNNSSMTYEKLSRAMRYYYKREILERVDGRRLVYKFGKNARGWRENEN
# Summary of the method: as §1
# SPI1 = SPI1 (Homo sapiens, UniProt P17947 1-270)
# Summary of the method: as §1
# SPIB = SPIB (Homo sapiens, UniProt Q01892 1-262)
# Sequence of SPIB (Q01892 whole entry): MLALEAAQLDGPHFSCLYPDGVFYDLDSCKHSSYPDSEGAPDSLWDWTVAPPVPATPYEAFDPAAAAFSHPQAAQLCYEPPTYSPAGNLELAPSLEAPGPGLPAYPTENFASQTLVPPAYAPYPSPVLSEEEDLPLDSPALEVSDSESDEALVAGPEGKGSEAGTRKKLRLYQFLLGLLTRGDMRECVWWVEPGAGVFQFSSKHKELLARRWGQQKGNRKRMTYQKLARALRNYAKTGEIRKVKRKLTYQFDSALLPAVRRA
# Summary of the method: as §1
# ELK3 = molecular target: T6, ELK3 (Homo sapiens, UniProt P41970 1-407)
# T6 sequence: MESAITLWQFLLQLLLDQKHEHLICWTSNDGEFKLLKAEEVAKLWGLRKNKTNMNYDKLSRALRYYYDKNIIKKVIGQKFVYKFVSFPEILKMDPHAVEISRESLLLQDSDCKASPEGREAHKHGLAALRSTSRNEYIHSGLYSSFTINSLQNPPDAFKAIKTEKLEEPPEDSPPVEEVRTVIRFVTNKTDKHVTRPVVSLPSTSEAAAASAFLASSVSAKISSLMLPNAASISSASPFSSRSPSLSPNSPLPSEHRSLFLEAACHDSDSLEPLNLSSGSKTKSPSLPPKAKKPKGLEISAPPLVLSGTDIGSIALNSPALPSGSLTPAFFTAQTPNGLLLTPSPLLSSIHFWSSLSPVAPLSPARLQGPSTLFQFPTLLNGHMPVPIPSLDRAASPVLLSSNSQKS
# Summary of the method: as §1
sequence,measurement,setting,value
TCTTCG,binding signal,FLI1,"1.45 fold enrichment (6-mer frequency, TF over GST control)"
same,binding signal,ELK1,"1.49 fold enrichment (6-mer frequency, TF over GST control)"
same,binding signal,GABPA,"1.45 fold enrichment (6-mer frequency, TF over GST control)"
same,binding signal,ERG,"1.41 fold enrichment (6-mer frequency, TF over GST control)"
same,binding signal,ELF1,"1.51 fold enrichment (6-mer frequency, TF over GST control)"
same,binding signal,EHF,"1.31 fold enrichment (6-mer frequency, TF over GST control)"
same,binding signal,SPI1,"1.47 fold enrichment (6-mer frequency, TF over GST control)"
same,binding signal,SPIB,"1.57 fold enrichment (6-mer frequency, TF over GST control)"
same,binding signal,ELK3,"1.49 fold enrichment (6-mer frequency, TF over GST control)"

# Reference: article PMC7862700, “An all-to-all approach to the identification of sequence-specific readers for epigenetic DNA modifications on cytosine”
